Results: PubChem BioAssay (NCI)
The panel holds about 83,000 compounds, 20% with a hit somewhere; the sample as a whole holds those more often.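 Cell lines were cultured in 96-well plates, exposed to a single compound concentration, and assessed for percent growth 48 hours later.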 Unmarked numbers belong to inactive results. Calls of active or inactive are those of the source. The calls were made as follows: active = growth percent below 10; inactive = the rest.

Tests used:
Experiment in all cases: NCI-60 one-dose screen, 48 h (100 = growth as untreated, 0 = no growth, -100 = all killed)
Details in all cases: 10 µM unless noted
T-47D breast = tested on: T-47D breast
BT-549 breast = tested on: BT-549 breast
MDA-MB-435 melanoma = tested on: MDA-MB-435 melanoma
SW-620 colon = tested on: SW-620 colon
MCF7 breast = tested on: MCF7 breast
HCT-116 colon = tested on: HCT-116 colon
HCC-2998 colon = tested on: HCC-2998 colon
KM12 colon = tested on: KM12 colon

SMILES	growth (T-47D breast)	growth (BT-549 breast)	growth (MDA-MB-435 melanoma)	growth (SW-620 colon)	growth (MCF7 breast)	growth (HCT-116 colon)	growth (HCC-2998 colon)	growth (KM12 colon)
Nc1c(C(=O)Nc2cccc(C(F)(F)F)c2)sc2nc3c(cc12)CCCCC3	-11.6% (active)	25.2%	32.7%	58.3%	29.5%	-7.78% (active)	46.9%	35.7%
CCCCC[C@@H]1Cc2cc(O)c(C(=O)O)c3c2[C@H](C[C@@]2(CCCO2)O3)O1	108%	115%	97.2%	111%	102%	100%	95.9%	118%
CCCCCCOc1ccc(C2(Cl)c3ccccc3N(C)c3ccccc32)cc1	44.2%	86.5%	-23.5% (active)	7.18% (active)	0.626% (active)	16.1%	59.8%	62.9%
CCOC(=O)[C@H](CSSc1ncnc2cc[nH]c12)NC(=O)[C@@H](C)c1ccc2cc(OC)ccc2c1	23.3%	46.3%	24.4%	19.3%	8.81% (active)	11.1%	25.4%	23.5%
O=C(NCCc1c[nH]c2ccccc12)C1Cc2ccccc2CN1C(=O)c1ccco1 (stereo not drawn)	105%	102%	116%	103%	90.3%	102%	164%	105%
COc1ccccc1CNCCCN1C(=O)c2ccc3c4c(ccc(c24)C1=O)C(=O)N(CCCNCCCCNCCCCN)C3=O	-1.05% (active)	102%	-59.7% (active)	2.99% (active)	-34.9% (active)	3.34% (active)	-4.93% (active)	5.46% (active)
O=C(NCCCN1CCN(CCCNC(=O)C2CCCCC2)CC1)C1CCCCC1	90%	96.4%	96.4%	95%	95.7%	95.6%	99.9%	104%
COc1ncc(-c2ccc3ncnc(Nc4cccc(Cl)c4)c3c2)cc1NS(=O)(=O)C1CC1	-1.98% (active)	2.9% (active)	47.9%	51.1%	7.65% (active)	49.2%	59.9%	69.7%
Cc1sc(N=Nc2ccc(N(C)C)cc2)[n+]([O-])c1C	95.4%	94.3%	101%	99.3%	79.9%	112%	112%	91.7%
CCC1CCc2nc3sc(C(=O)Nc4ccccc4F)c(N)c3cc2C1 (stereo not drawn)	87.4%	76%	-15.5% (active)	36.4%	18.9%	63.8%	91.6%	35.3%
COc1ccc(/C=C/C(=O)/C=C/c2cc3ccc(Cl)cc3[nH]c2=O)cc1	67.3%	75.6%	81.5%	66.1%	25.2%	-50.8% (active)	93.1%	72.5%
CC(C)(C)c1cc(-c2nc3ccc(N4CCN(CCO)CC4)cc3[nH]2)cc(C(C)(C)C)c1O	60.6%	92%	6.38% (active)	9.88% (active)	35.6%	25.3%	12.9%	18.2%
CCN(Cc1ccc(CN(CC)C(=O)C(Cl)(Cl)Cl)cc1)C(=O)C(Cl)(Cl)Cl	78.2%	78.3%	83.7%	89%	89.2%	56.4%	92.4%	81.5%
Cc1nc2scc(-c3ccccc3)n2c(=O)c1CCO	99.6%	116%	103%	101%	88.9%	101%	112%	103%
O=C(CCCn1c(=O)c2sc3ccccc3c2n2nnc(-c3ccccc3)c12)NCCc1cnc[nH]1	4.62% (active)	32.3%	-49.9% (active)	-11.1% (active)	-47.4% (active)	-86.6% (active)	-42.6% (active)	-7.92% (active)
Nc1c(C(=O)Nc2cccc(C(F)(F)F)c2)sc2nc3c(cc12)CCCCCC3	-7% (active)	59.6%	31%	46%	20.4%	-18.1% (active)	37.1%	30.1%

SMILES	growth (T-47D breast)	growth (BT-549 breast)	growth (MDA-MB-435 melanoma)	growth (SW-620 colon)	growth (MCF7 breast)	growth (HCT-116 colon)	growth (HCC-2998 colon)	growth (KM12 colon)
O=c1oc2cc(OS(=O)(=O)c3ccccc3)c(Cl)cc2c2c1CCCCCC2	73.9%	79.1%	90%	98.1%	90.6%	74.8%	106%	92.1%
CC1=C(C#N)C(C)(C)C(C#N)=C(C)N1	96.6%	100%	105%	102%	96.7%	104%	108%	103%
CC/C=C\C/C=C\C[C@H](O)C/C=C1/C(=O)C=C[C@H]1C/C=C\CCC(=O)OC	16.7% [8.25 µM]	14.6% [8.25 µM]	-14.1% [8.25 µM] (active)	6.55% [8.25 µM] (active)	28.1% [8.25 µM]	-41.6% [8.25 µM] (active)	61.2% [8.25 µM]	3.51% [8.25 µM] (active)
O=C1N=C(c2c(-c3[nH]c(=O)c4ccc(Br)cc4c3O)c(O)c3ccccc3c2O)C(=O)c2cc(Br)ccc21	-34.2% (active)	-25.4% (active)	-63.4% (active)	-70.7% (active)	-35.2% (active)	-21.7% (active)	-44.3% (active)	-53.2% (active)
CC(=O)n1cc([C@H]2CC[C@H](c3cn(C(C)=O)c4ccccc34)c3c2[nH]c2ccccc32)c2ccccc21	50.8%	95.2%	93.1%	90.3%	63.7%	63.9%	87.3%	64.4%
CC(C)(C)c1ccc(S(=O)(=O)Oc2ccc3c4c(c(=O)oc3c2)CCCCC4)cc1	45.9%	46.6%	11.9%	55.2%	32.3%	36.6%	74.5%	55.1%
COc1ccc(/C=C/C(=O)OCC(=O)NNC(=O)c2ccccc2)cc1OC	101%	98.6%	104%	98.4%	85.6%	103%	127%	115%
COc1cc2nc(SCc3cc(OC)c(OC)c(OC)c3)n(Cc3ccccc3)c(=O)c2cc1OC	35.9%	16.8%	-20.3% (active)	33.5%	10.1%	14.7%	40.9%	15.4%
CCCCCC(=O)OCc1ccccc1	95.2%	84.5%	96.3%	98.1%	97.4%	93.8%	96.9%	98.1%
Clc1nc2ccccc2nc1CI	108%	92%	89.2%	36.3%	91.1%	23%	117%	104%
O=S(=O)(NCCNc1nccc(-c2c(-c3ccccc3)nc3sccn23)n1)c1ccc(O)cc1	41.2%	48.9%	10.5%	30%	18.5%	21.5%	64.9%	21.6%
O=C(CNc1c(Cl)cccc1Cl)Nc1ccc(-c2nc3ccccc3s2)cc1	-19% (active)	22%	67.9%	35.3%	14.6%	29.9%	35.6%	91.3%
C=C1C(=O)O[C@H]2[C@H]1CC/C(Cn1cc(-c3ccccc3C(F)(F)F)nn1)=C\CC[C@@]1(C)O[C@@H]21	-82.4% (active)	-60.4% (active)	4.12% (active)	-62.9% (active)	-70.5% (active)	-99.1% (active)	-45.9% (active)	36.5%
COc1ncc(-c2ccc3ncnc(Nc4cccc(Cl)c4)c3c2)cc1NS(=O)(=O)CCN1CCOCC1	-10.6% (active)	-4.07% (active)	11.8%	29.5%	7.16% (active)	29.7%	18.9%	26%
Cc1ccc2c(c1)C(=O)C(c1c(-c3[nH]c(=O)c4ccc(C)cc4c3O)c(O)c3ccccc3c1O)=NC2=O	11.9%	32.7%	30.7%	7.11% (active)	12.3%	12.9%	62%	18.5%
